Source: PubChem
The list is not random: actives were taken first. Their share in the collection is about 5.9%.
TGFb SMAD3 inh – TGF-b pathway inhibition; HepG2 CAGA-GFP TGF-b/SMAD3 reporter, GFP fluorescence, 18 h; TGF-beta stimulated, 500 pg/mL final; Potency, µM (highest dose often 46.1 µM), inactives show at the highest dose activity, negative = inhibition, hits mostly inhibitors; actives 1.2% (n = 410,000); AID 588855; also: % is scaled to controls: 0 for no effect and ±100 for the full control effect; nearly all actives have a fitted effect of over 65% in size
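First, reporter cells (HEPG2 CAGA-GFP) rested 2 h at 37 degrees C. Next, compounds were pinned in and TGF-beta added to 500 pg/mL final. After 18 h, GFP was imaged per cell and summed per well.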
KB-3-1 tox – KB-3-1 parental cell cytotoxicity | Potency, µM (series often up to 46.1 µM), hits mostly cytotoxic | AID 1347075 | actives 1.4% (n = 400,000) | KB-3-1 viability, CellTiter-Glo ATP luminescence, 72 h; also: % is scaled to controls: 0 for no effect and ±100 for the full control effect; nearly all actives have a fitted effect of over 60% in size
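Luminescent ATP read-out (CellTiter-Glo) measures survival of drug-naive KB-3-1 cells after 72 h compound exposure at 37 °C. Titration series was screened from lowest to highest concentration, with DMSO vehicle plates as background controls.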
ATXN viability – cell viability loss in ATXN counter-screen | S2 cells (HEK-293 line with an ATXN2-luciferase reporter) viability, CellTiter-Fluor protease fluorescence, 24 h | Potency, µM (highest dose often 56.7 µM), actives largely listed as cytotoxic | actives 0.49% (n = 400,000) | AID 651635; also: nearly all actives have a fitted effect of over 40% in size
HepG2 viability – counter-screen for TGF-b inhibitors: cytotoxicity in HepG2 cells; actives 0.76% (n = 410,000); AID 588856; Potency, µM (top dose mostly 46.1 µM), for the others: at the highest dose activity change, negative = cytotoxicity, actives largely listed as cytotoxic; HepG2 CAGA-GFP viability, ATP luminescence, 18 h
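HepG2 CAGA-GFP cells (1000/well, DMEM with 1% FBS) received compound, then TGF-beta at 500 pg/mL final, and were incubated 18 hours at 37 degrees C. Viability was read by CellTiter-Glo luminescence. Media-only wells were set as complete cell-killing and DMSO as no toxicity.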
KB-V1 cytotox – KB-V1 MDR subline cytotoxicity; KB-V1 MDR cells viability, CellTiter-Glo, 72 h; AID 1347076; Potency, µM (doses to about 46.1 µM), actives largely listed as cytotoxic; actives 3.4% (n = 400,000); also: % is scaled to controls: 0 for no effect and ±100 for the full control effect; nearly all actives have a fitted effect of over 60% in size
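KB-V1 cells (P-gp-expressing MDR subline of KB-3-1) in phenol-red-free DMEM with 10% FBS were exposed to library compounds over a concentration series for 72 h at 37 degrees C. Viability read by CellTiter-Glo luminescence; concentration-effect curves fitted after normalization.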
ATXN2 expr inh – inhibitors of ATXN2 expression | HEK-293 ATXN2-luciferase reporter, luminescence, 24 h | Potency, µM (doses to about 57 µM), for the others: at the top dose activity change, negative = inhibition, most hits filed as inhibitors | actives 0.72% (n = 360,000) | AID 1745845; also: % is scaled to controls: 0 for no effect and ±100 for the full control effect; nearly all actives have a fitted effect of over 55% in size
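ATXN2-luciferase reporter cells (luciferase flanked by upstream and downstream ATXN2 gene portions) were treated 24 h at 37 °C with compounds at up to 57 uM. SteadyGlo luminescence gave expression; GF-AFC fluorescence gave viability.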
* = called active by the depositor. Calls follow the shape of the dose curve; as a rule, active = well fitted curve in the direction sought with a large enough effect; inconclusive = small, poorly fitted or top-dose-only effect, or another doubt; inactive = no such curve, though single readings can be large; an effect the other way counts as inactive or inconclusive. Potency is read from the fitted curve at half-maximal effect.

COc1cc(-c2nnc(SCCOc3ccc(Cl)cc3C)o2)cc(OC)c1OC was read as TGFb SMAD3 inh 0%, KB-3-1 tox inactive, ATXN viability inactive, HepG2 viability 11µM*, KB-V1 cytotox inactive and ATXN2 expr inh -4%.
For CCn1nc(C)c(/C=N/NC(=O)CSc2ccccn2)c1C the results were TGFb SMAD3 inh 0%, KB-3-1 tox inactive, ATXN viability inactive, HepG2 viability 4.5µM*, KB-V1 cytotox inactive and ATXN2 expr inh 47%.
For COc1ccc(NC(=O)c2ccccc2-c2ccccc2)c(C)c1 the results were TGFb SMAD3 inh -11%, KB-3-1 tox inactive, ATXN viability inactive, HepG2 viability -8% and KB-V1 cytotox inactive.
Screening COc1ccccc1-c1ncn(Cc2cccc(-c3ccccc3)c2)c1-c1cc(C)cc(C)c1 returned KB-3-1 tox inconclusive and KB-V1 cytotox 16µM*.
For COc1ccc(NC(=O)C2CC(c3cc(OC)c(OC)c(OC)c3)=NO2)cc1OC (centres undefined) the results were TGFb SMAD3 inh 10%, KB-3-1 tox inactive, ATXN viability inactive, HepG2 viability -2%, KB-V1 cytotox 13µM* and ATXN2 expr inh 2%.
For Cc1cc(O)c(C(c2ccccc2)N2CCC(C)CC2)c(=O)n1Cc1ccco1 (centres undefined) the results were TGFb SMAD3 inh 0%, KB-3-1 tox inactive, ATXN viability inactive, HepG2 viability -8%, KB-V1 cytotox inactive and ATXN2 expr inh 4%.
Cc1cc(/C=C/c2ccccc2)nc2ccccc12 was read as TGFb SMAD3 inh -25%, KB-3-1 tox inactive, HepG2 viability -23% and KB-V1 cytotox inconclusive.
Screening COC(=O)C1=C[C@@H](C(=O)OC)[C@@H]2C3=C(C(=O)[C@@]2(CC(C)C)NC(=O)c2ccccc2)[C@H](C)n2c(=O)n(-c4ccccc4)c(=O)n2[C@@H]3C1 returned TGFb SMAD3 inh inconclusive and HepG2 viability 1%.
`CCN(CC)C(=O)Cn1c(=O)cc(C)c2c(C)nn(-c3ccc(C)cc3)c21` gave TGFb SMAD3 inh -4%, KB-3-1 tox inactive, ATXN viability inactive, HepG2 viability -8%, KB-V1 cytotox inactive and ATXN2 expr inh 2%.
CC(=NNc1ccc2ccccc2n1)c1ccccc1O was read as TGFb SMAD3 inh inconclusive, KB-3-1 tox inactive, ATXN viability inconclusive, HepG2 viability -27%, KB-V1 cytotox 4.1µM* and ATXN2 expr inh inconclusive.
COc1ccccc1NC(=O)C1=C(C)Nc2ncnn2C1c1cccn1C (centres undefined) was read as TGFb SMAD3 inh 0%, KB-3-1 tox inactive, ATXN viability inactive, HepG2 viability 4%, KB-V1 cytotox inactive and ATXN2 expr inh 17%.
`O=C1NC[C@H](c2ccccc2)OC(=O)[C@H](Cc2ccc(F)cc2)C/C=C\C[C@H]1CC(=O)N(CCO)Cc1ccccc1` gave TGFb SMAD3 inh inconclusive, KB-3-1 tox inconclusive, ATXN viability inconclusive, HepG2 viability -28%, KB-V1 cytotox inconclusive and ATXN2 expr inh 32µM*.
`CC(C)N(C(=O)[C@H]1C[C@H](CC(=O)NCc2cccc(C(F)(F)F)c2)C(=O)N2CCc3c([nH]c4ccc(Cl)cc34)[C@]12C)C(C)C` gave TGFb SMAD3 inh -29%, KB-3-1 tox inactive, ATXN viability inactive, HepG2 viability -5%, KB-V1 cytotox inactive and ATXN2 expr inh 11%.
`O=C1c2cccc3cccc(c23)C(=O)N1OS(=O)(=O)c1ccc(Cl)cc1` gave TGFb SMAD3 inh 12%, KB-3-1 tox inactive, ATXN viability inactive, HepG2 viability -4%, KB-V1 cytotox inactive and ATXN2 expr inh -7%.
CCC(C)Sc1ccc([C@@H]2[C@@H]3C(=O)N(C)C(=O)[C@@H]3[C@]3(C(=O)OC)CCCCN23)cc1OC (some centres undefined) was read as TGFb SMAD3 inh 1%, KB-3-1 tox inactive, ATXN viability inactive, HepG2 viability -11%, KB-V1 cytotox inactive and ATXN2 expr inh -6%.
Cc1ccc(N2CC(NC(=O)/C=C\c3ccc4c(c3)OCO4)CC2=O)cc1 (centres undefined) was read as TGFb SMAD3 inh -6% and HepG2 viability 4%.
`COc1ccc(-c2cnnc(N/N=C/c3ccc(O)c(OC)c3)n2)cc1` gave TGFb SMAD3 inh -13%, KB-3-1 tox 4.1µM*, ATXN viability inactive, HepG2 viability -42%, KB-V1 cytotox 5.8µM* and ATXN2 expr inh 3%.
`COc1ccccc1C(=O)/C=C/c1ccc(N2CCCCC2)c([N+](=O)[O-])c1` gave TGFb SMAD3 inh inconclusive, KB-3-1 tox inconclusive, HepG2 viability -82%, KB-V1 cytotox 10µM* and ATXN2 expr inh inconclusive.
For COc1ccc(OC)c(-c2ccnc(-n3ncc(C(=O)N4CCN(CCO)CC4)c3C3CC3)n2)c1 the results were ATXN viability inactive.
CC(C)c1nnc(NC(=O)c2nc(S(=O)(=O)Cc3ccccc3)ncc2Cl)s1 was read as TGFb SMAD3 inh inconclusive, KB-3-1 tox inconclusive, ATXN viability inconclusive, HepG2 viability inactive, KB-V1 cytotox inconclusive and ATXN2 expr inh inconclusive.
Screening COc1cc(CNC(=O)Nc2nnc([C@H]3C[C@H](O)[C@@H](CO)O3)s2)cc(OC)c1OC returned TGFb SMAD3 inh 21%, KB-3-1 tox inactive, ATXN viability inactive, HepG2 viability 7%, KB-V1 cytotox inactive and ATXN2 expr inh 1%.
Screening Cc1ccc(-c2noc(C3CCCN(C(=O)c4cccc(F)c4)C3)n2)cc1 (centres undefined) returned TGFb SMAD3 inh inconclusive, KB-3-1 tox inactive, ATXN viability inconclusive, HepG2 viability -23% and KB-V1 cytotox inactive.
`Cc1ccc(NS(=O)(=O)c2ccc(C3CCCCC3)cc2)cc1` gave TGFb SMAD3 inh 13µM*, KB-3-1 tox inconclusive, ATXN viability inconclusive, HepG2 viability 10µM*, KB-V1 cytotox 21µM* and ATXN2 expr inh -30%.
COc1ccccc1CNC(=O)Cn1ncc2c(C)n(Cc3ccccc3Cl)c(C)c2c1=O was read as TGFb SMAD3 inh inconclusive, KB-3-1 tox inactive, HepG2 viability -35% and KB-V1 cytotox inactive.
`CC(C)OC(=O)NC(C)(C)COC(=O)Nc1cccc(Cl)c1` gave TGFb SMAD3 inh -21%, KB-3-1 tox inconclusive, ATXN viability inactive, HepG2 viability -10%, KB-V1 cytotox 9.2µM* and ATXN2 expr inh -24%.
Screening CCC(=O)NC(c1ccc(Cl)cc1Cl)c1ccc2cccnc2c1O (centres undefined) returned TGFb SMAD3 inh inconclusive, KB-3-1 tox inconclusive, ATXN viability inactive, HepG2 viability -21%, KB-V1 cytotox inactive and ATXN2 expr inh 5.6µM*.
